Sampled rows, rich in hits. Any-hit rate of the full collection: about 3.5%.
MITF primary: human MITF inhibition, primary screen; actives 0.91% (n = 650,000); AlphaScreen MITF homodimerization, bead proximity signal; O75030; inhibition, % at 2.6 µM; AID 1259374; in the data active means inhibition above about 50%
TEAD-YAP inh: TEAD-YAP interaction inhibition | HEK-TIYL cells, TEAD-Gal4/YAP UAS-luciferase luminescence | inhibition, % at 9.12 µM | actives 1.4% (n = 640,000) | AID 1259422; in the data active means inhibition above about 32%
FBW7 activator: activators of human E3 ligase FBW7. Q969H0. AlphaScreen FBW7–phospho-cyclin E peptide binding, activator screen. normalized activity (activation), % at 26.1 µM. actives 0.13% (n = 650,000). AID 1259310; in the data active means normalized activity above about 1.9%;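 further: purified mutant Fbw7 with reduced substrate affinity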
Target sequence (Q969H0 whole entry, looked up): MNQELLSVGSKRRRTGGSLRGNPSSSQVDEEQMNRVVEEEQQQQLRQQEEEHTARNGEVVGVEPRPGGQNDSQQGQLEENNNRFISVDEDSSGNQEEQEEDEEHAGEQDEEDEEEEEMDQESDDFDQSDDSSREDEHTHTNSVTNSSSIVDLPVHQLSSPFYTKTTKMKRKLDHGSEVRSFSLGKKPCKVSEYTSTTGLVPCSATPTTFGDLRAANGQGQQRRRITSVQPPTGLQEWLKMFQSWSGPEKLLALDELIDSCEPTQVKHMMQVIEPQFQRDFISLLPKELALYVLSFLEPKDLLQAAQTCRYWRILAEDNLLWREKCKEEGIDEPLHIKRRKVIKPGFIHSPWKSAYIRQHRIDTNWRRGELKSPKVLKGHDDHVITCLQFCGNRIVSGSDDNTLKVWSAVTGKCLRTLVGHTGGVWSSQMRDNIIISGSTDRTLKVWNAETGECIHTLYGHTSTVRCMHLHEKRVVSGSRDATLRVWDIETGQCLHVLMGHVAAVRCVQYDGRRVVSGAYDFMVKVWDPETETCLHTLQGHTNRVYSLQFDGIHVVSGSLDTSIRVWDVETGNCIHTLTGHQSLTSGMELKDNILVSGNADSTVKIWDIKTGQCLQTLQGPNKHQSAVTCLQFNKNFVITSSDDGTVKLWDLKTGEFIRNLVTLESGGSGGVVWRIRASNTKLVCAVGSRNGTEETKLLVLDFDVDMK
GPR151 activ: human GPR151 activation | Q8TDV0 | PathHunter beta-arrestin GPR151 cells, luminescence | activation, % at 11.2 µM | actives 1% (n = 650,000); in the data active means activation above about 4.9%
MITF inh conf: human MITF inhibition, confirmation | inhibition, % at 2.6 µM | AID 1259372 | shares compounds with MITF primary | AlphaScreen MITF homodimerization, biotin/His-MITF beads | actives 16% (n = 4,700);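 active means inhibition above a cutoff derived from the DMSO control wells, cut at about 28% in these data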;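 further: inhibitors lower the bead chemiluminescence by keeping MITF from dimerizing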
AS interf DR: counter-screen: compounds optically interfering with AlphaScreen; shares compounds with MITF primary; AlphaScreen optical interference counterscreen, cell-free; IC50, µM; actives 6% (n = 480); AID 1259373; call rule not given here
AS interf ctr: AlphaScreen optical interference, counter-screen | shares compounds with MITF primary | LysRS AlphaScreen counterscreen, signal interference, triplicate | inhibition, % at 2.6 µM | actives 7.6% (n = 4,700);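 active means inhibition above a cutoff derived from the DMSO control wells, cut at about 30% in these data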
Each line names hits and unclear results; the compound was inactive in the other large screens (follow-up assays come after a bar, where shown).

COc1ccc(C2CCN(CC(=O)N3CCOCC3)CC2)cc1	none
O=S(=O)(c1ccc(F)cc1)N1CCCN(Cc2c(F)cccc2F)CC1	none
O=C(CN1CCN(Cc2ccccc2)CC1)Nc1c2c(nc3c1CCC3)CCCC2	MITF primary 67.2 | MITF inh conf inactive | AS interf ctr inactive
OCCNc1nc(Nc2cnccn2)nc2c1ncn2-c1ccsc1	none
Cc1ccnc(Nc2ccc(NCCNC(=O)c3ccc(F)cc3Cl)nn2)c1	MITF primary 81 | MITF inh conf 43 | AS interf ctr 83
COCCn1c(C)cc(/C=C2\C(=O)NC(=O)N(Cc3ccco3)C2=O)c1C	none
CCCCc1ccc(N/C(N)=N/c2nc(C)cc(C)n2)cc1	TEAD-YAP inh 54
CN(C)/C=C/C=C/C=C/C(=O)c1ccc(C(=O)/C=C/C=C/C=C/N(C)C)cc1	MITF primary 84 | MITF inh conf 68 | AS interf ctr inactive
O=C(NCCCc1ccccc1)C1CCN(C(=O)N2CCOc3ccc(Cl)cc32)CC1	none
Cc1csc(-c2cc3ccccc3oc2=O)n1	MITF primary 66.7 | MITF inh conf inactive | AS interf ctr inactive
Cc1cc(S(=O)(=O)N2CCN(Cc3ccc(Cl)cc3)CC2)ccc1-n1cnnn1	MITF primary 60 | MITF inh conf inactive | AS interf ctr inactive
c1ccc2c(c1)ccc1nnc(-c3c[nH]c4ccccc34)n12	none
O=C(O)c1cc(-n2cccc2)ccc1Cl	MITF primary 79 | MITF inh conf 64 | AS interf DR inactive | AS interf ctr inactive
Nc1nccc(-c2cnc3nc(C4COc5ccc(C(=O)NCCc6cccnc6)cc5C4)[nH]c3c2)n1 (stereo not given)	none
CCCOc1ccc(C2Oc3ccc(Br)cc3C3CC(c4ccc(Cl)cc4)=NN32)cc1 (stereo not given)	MITF primary 74.4 | MITF inh conf inactive | AS interf ctr inactive
O=C(OCc1ccccc1)/C(=C/c1cccc([N+](=O)[O-])c1)NC(=O)c1ccco1	none
NNc1nc(NN)nc(Nc2cccc3ccccc23)n1	MITF primary 51.5 | MITF inh conf 53.6 | AS interf ctr 63.4
O=c1c2ccccc2ncn1CCOc1ccc(Cl)cc1	none
COc1ccc(CCNc2nnc(-c3ccccc3)c(=O)[nH]2)cc1OC	none
COc1ccc(/C=C2\Oc3c(ccc(O)c3CN3CCCC3)C2=O)cc1	none
O=C1CCCN1CCn1cnc2c(NCc3nc4ccccc4[nH]3)nc(Nc3ccccc3)nc21	MITF primary 52 | MITF inh conf inactive | AS interf ctr inactive
COC(=O)c1ccc2c(c1)C1C=CCC1C(c1ccc(F)cc1)N2 (stereo not given)	none
Oc1c(C2CC3CCC2C3)cccc1C1CC2CCC1C2 (stereo not given)	none
O=S(=O)(Nc1cccc(Cl)c1)c1cccc2nsnc12	none
CCOC(=O)CNC(=O)OCc1ccccc1	none
c1ccc(CCCN2CCN(Cc3cccnc3)CC2)cc1	MITF primary 83 | MITF inh conf inactive | AS interf ctr inactive
O=C(NC1CCCC1)C1c2ccccc2Oc2ccccc21	MITF primary 76.3 | MITF inh conf inactive | AS interf ctr inactive
CN1CCCN(Cc2cc(F)ccc2F)CC1	MITF primary 69.6 | MITF inh conf inactive | AS interf ctr inactive
Nc1c(C(=O)c2ccc(Cl)cc2)sc2nc3c(cc12)CCCC3	none
Cc1c(C(=O)N2CCCC2)oc2c1-c1nn(CC(=O)NCCN3CCOCC3)cc1CC2	none
O=C(NCc1ccccc1)c1cccc(Nc2ccc(N3CCOCC3)cc2)n1	none
COCCNCCOc1cccc(Cl)c1Cl	MITF primary 72 | MITF inh conf inactive | AS interf ctr inactive
COCCCNCCCCOc1ccc(C(C)C)c(C)c1	MITF primary 58 | MITF inh conf inactive | AS interf ctr inactive
CCNc1nc(NCCN2CCOCC2)c2ncn(-c3ccccc3)c2n1	none
O=C(N/N=C/C=C/c1ccccc1)C(=O)N/N=C/C=C/c1ccccc1	none
C=CCc1ccccc1OCCNCCOC	MITF primary 52 | MITF inh conf inactive | AS interf ctr inactive
Nc1nc(SCC(=O)Nc2cc([N+](=O)[O-])ccc2F)n[nH]1	MITF primary 50.9 | MITF inh conf inactive | AS interf ctr inactive
CCC(C)CC(=O)N1CCC2(CC1)CC2C(=O)N1CCN(C2CCCCC2)CC1 (stereo not given)	none
COC(=O)CSc1nnc2c3ccccc3n(CC(=O)OC)c2n1	none
COc1ccc(-c2nc(NCCc3ccc(O)cc3)c3ncn(-c4ccccc4)c3n2)cc1	none
c1cc2c(cc1CNCC1CCCCC1)OCO2	MITF primary 58 | MITF inh conf inactive | AS interf ctr inactive
Clc1ccccc1-c1ncc2ccccn12	MITF primary 63 | MITF inh conf inactive | AS interf ctr 36
Cc1cnc(Nc2nccc3ccccc23)nc1Nc1ccc2c(c1)OCO2	none
CCOC(=O)C1=C(C)N=c2s/c(=C\c3c(C)[nH]c4ccccc34)c(=O)n2C1c1ccccc1 (stereo not given)	MITF primary 66.2 | MITF inh conf inactive | AS interf ctr inactive
O=C(COc1ccc(Cl)cc1Cl)NNC(=O)C(F)(F)F	none
COc1cc(CN2CCC(C(=O)N3CCN(Cc4ccccc4)CC3)CC2)ccc1O	MITF primary 60 | MITF inh conf inactive | AS interf ctr inactive
COc1cccc(NC(=O)c2sc3nc(N)c(C#N)c(-c4ccc(C(C)C)cc4)c3c2N)c1	MITF primary 52.0 | MITF inh conf inactive | AS interf ctr inactive
COc1ccccc1/C=c1\sc2nc(-c3ccc(OC)c(OC)c3)nn2c1=O	none
Fc1cccc(CN2CCN(Cc3ccccn3)CC2)c1	MITF primary 70.7 | MITF inh conf inactive | AS interf ctr inactive
CN(C)C(=O)COc1cccc(Nc2ccc(Br)cn2)c1	none
O=C(c1ccncc1)N1CCN(Cc2cccc(Br)c2)CC1	MITF primary 65 | MITF inh conf inactive | AS interf ctr inactive
O=C(OCCCC(=O)N1CCOCC1)c1cc(-c2ccco2)nc2ccccc12	MITF primary 73 | MITF inh conf 77 | AS interf DR inactive | AS interf ctr inactive
O=C(/C=C/c1ccccc1)NCc1ccco1	none
N#C/C(C(=O)Nc1ccccc1F)=C1\C(=O)Nc2c(Cl)cc(Cl)cc21	none
COc1ccc(CN2CCN(Cc3ccc(SC)cc3)CC2)c(OC)c1	MITF primary 70 | MITF inh conf inactive | AS interf ctr inactive
O=C(CSc1nnc2scc(-c3ccccc3)n12)N1CCCCCC1	none
O=C(CSc1nnnn1C1CCCC1)c1ccccc1F	MITF primary 116 | MITF inh conf inactive | AS interf ctr inactive
O=C1NC(=O)N(c2ccccc2)C(=O)/C1=C\c1ccc(I)o1	MITF primary 74
C#CCN1C(=O)C(O)(CC(=O)c2ccc([N+](=O)[O-])cc2)c2cc(Br)ccc21 (stereo not given)	none
Cc1ccc(C(=O)N2CCCc3ccccc32)cc1C	none

High-throughput results (PubChem BioAssay)
